Assay outcomes (PubChem)
A selection: hits, their analogues and other compounds. The true share with any hit is near 10%.
Lamin A splicing = qHTS Assay for Modulators of Lamin A Splicing; HeLa LMNA splicing GFP/RFP minigene ratio, 48 h; Potency, µM (doses to about 46.1 µM), for the others: at the highest dose ratio change, negative = inhibition, usual class: inhibitors; 200,000 compounds, 0.01% hits; AID 1487, 2009; active = well fitted inhibition curve with a large enough effect in the signal ratio, with a control signal flat, not every such curve was filed as active; inconclusive = small, poorly fitted or top-dose-only effect, or effect the other way, or a change in a side signal; the % refers to the signal ratio; note: potency is the fitted concentration of half-maximal effect
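S3 HeLa stable clones carrying a lamin A-EGFP splicing minigene plus DsRed2 were seeded at 600 cells/well in Opti-MEM with 2% FBS, pin-dosed and incubated 48 h at 37°C. Acumen cytometry (488 nm) gave the GFP/RFP total-intensity ratio.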
HPGD inh = qHTS Assay for Inhibitors of HPGD (15-Hydroxyprostaglandin Dehydrogenase); 15-hydroxyprostaglandin dehydrogenase [NAD(+)] (Homo sapiens), P15428; purified HPGD, NADH fluorescence kinetic, PGE2 substrate; Potency, µM, for inactives: top-dose activity change, negative = inhibition, hits mostly inhibitors; 150,000 compounds, 4.3% hits; AID 894, 2007; note: potency is the fitted concentration of half-maximal effect
Target sequence (P15428 whole entry, looked up): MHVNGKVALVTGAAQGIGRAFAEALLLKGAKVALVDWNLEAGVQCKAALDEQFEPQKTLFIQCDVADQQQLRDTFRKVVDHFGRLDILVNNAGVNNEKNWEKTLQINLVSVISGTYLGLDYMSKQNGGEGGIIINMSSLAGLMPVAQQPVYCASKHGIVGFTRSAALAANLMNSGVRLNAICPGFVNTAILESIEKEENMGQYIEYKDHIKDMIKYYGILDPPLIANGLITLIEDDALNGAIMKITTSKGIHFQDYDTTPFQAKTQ
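NADH formation kinetics: reaction with 30 uM PGE2 and 1 mM NAD+ (final), 20 nM enzyme, Tris-HCl pH 8 with Tween 20, after 15 min compound preincubation at room temperature. Fluorescence change, last versus first of five reads.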
PNC inhibitor = High Content Assay for Compounds that inhibit the Assembly of the Perinucleolar Compartment; 140,000 compounds, 3.1% hits; PC3M PTB-GFP, PNC prevalence imaging, 16 h; hits give low values; activity change (PNC), negative = inhibition, % at 10 µM;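 active = readout at or below -70, meaning at least 70% loss of cells showing the perinucleolar compartment, a nuclear body marking cancer cells; inconclusive = readout between -30 and a set limit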;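 note: plate controls were DMSO wells for no effect and camptothecin positive control wells for full effect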
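Read-out is percentage of cells bearing a perinucleolar compartment, from automated 20x imaging of fixed, Hoechst-stained PC3M PTB-GFP cells. Cells were seeded 4 h, then exposed 16 h to compound (23 nl of library stock) in duplicate plates.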
ALDH1A1 block = qHTS Assay for Inhibitors of Aldehyde Dehydrogenase 1 (ALDH1A1). Aldehyde dehydrogenase 1A1 (Homo sapiens), P00352. Purified ALDH1A1, NADH fluorescence, propionaldehyde substrate. Potency, µM (doses to about 75.3 µM), for inactives: at the highest dose activity, negative = inhibition, usual class: inhibitors. 220,000 compounds, 7.3% hits. AID 1030, 2008;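 note: potency is the fitted concentration of half-maximal effect; plate controls were no enzyme wells and a reference inhibitor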
ALOX12 inhib = qHTS Assay for Inhibitors of 12-hLO (12-human lipoxygenase); purified 12-hLO, xylenol orange hydroperoxide absorbance; Potency, µM (highest dose often 57.1 µM), for inactives: at the highest dose activity change, negative = inhibition, hits mostly inhibitors; 150,000 compounds, 0.12% hits; AID 1452, 2008; active = well fitted inhibition curve with a large enough effect; inconclusive = small, poorly fitted or top-dose-only effect; note: potency is the fitted concentration of half-maximal effect; nearly all actives have a fitted effect of over 55% in size
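Xylenol orange chromogenic assay: hydroperoxide from 12hLO oxidises Fe(II), giving red-shifted Fe(III)-XO absorbance. Conditions: 150 nM enzyme, 40 uM arachidonic acid, 25 mM Hepes pH 7.0, 0.01% Triton X-100, 30 min, room temperature.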
* marks the source's active call; other numbers are inactive results; ? = inconclusive; . = no result shown; [ ] = another dose, or the depositor's remark. Unless noted, calls come from the whole dose curve; as a rule, active = well fitted inhibition curve with a large enough effect (not every such curve was filed as active); inconclusive = small, poorly fitted or top-dose-only effect, or another doubt; inactive = no such curve, though single readings can be large or run the other way. Unless noted, % is set by controls: 0 for no effect and ±100 for the full control effect.

SMILES	Lamin A splicing	HPGD inh	PNC inhibitor	ALDH1A1 block	ALOX12 inhib
N#CC1=C2SCN(Cc3ccco3)CN2C(=O)CC1c1ccc(Cl)cc1 (configuration not stated)	8%	11µM*	-17	16µM*	?
COc1ccccc1OCCCCNCCO	-1%	1%	-28	7%	3%
O=C(CC(c1ccccc1)c1ccccc1O)NCc1ccccc1Cl (configuration not stated)	-9%	16µM*	?	-4%	0%
COc1cccc(NC(=O)Cn2nnc(-c3nc(-c4ccccc4)no3)c2N)c1	-14%[46 µM]	.	.	.	.
Cc1ccc(C(=O)NNC(=S)NC(=O)c2ccc(Cl)cc2)cc1	?	-16%	70	-8%	?
c1ccc2c(c1)OCCOCCOCCOCCOc1ccccc1OCCOCCOCCO2	?	-6%	11	8%	-3%
CCOC(=O)/C(C#N)=C\c1ccc(N2CCN(C/C=C/c3ccccc3)CC2)cc1	-11%	-15%	35	?	-4%
Cc1cccc(N2CCN(C(=O)c3ccncc3)CC2)c1C	?	2%	23	-6%	-1%
O=S(=O)(c1ccccc1)N1CCC[C@@]2(CCN(c3ccncc3)C2)C1	.	6%	.	5%	-2%
CCC(=O)N1c2ccccc2CC1C(=O)NCc1cccc(C)c1 (configuration not stated)	1%[46 µM]	.	.	.	.
CCCC(=O)OCCNc1cc(SCc2ccco2)c2nonc2c1[N+](=O)[O-]	?	?	13	4.5µM*	-25%
Cc1ccc2c(c1)N(C(=O)Nc1cccc3c1CCCC3)CC(C)O2 (configuration not stated)	30%[46 µM]	.	.	.	.
O=C1C2C3C=CC(C3)C2C(=O)N1/N=C/c1ccc(-c2ccccc2[N+](=O)[O-])o1 (configuration not stated)	?	-22%	?	2.2µM*	-1%
C[C@H](NC(=O)/C(C#N)=C/c1ccc(O)c(O)c1)c1ccccc1	?	6%	.	?	20µM*
COc1ccc(C(=O)Nc2ccc(Cl)c(S(=O)(=O)Nc3ccccc3OC)c2)cc1	?	-29%	?	?	-4%
Cc1ccc(-c2csc(=Nc3cccnc3)n2CCCN2CCCC2=O)cc1C	-7%	-11%	153	7.9µM*	0%
CC(C)Oc1ccc(OCCn2c(=S)[nH]c3c(N)ncnc32)cc1	.	.	.	10µM*	.
Cc1csc2nc(COC(=O)c3cccc(NC(=O)c4cccc(Cl)c4)c3)cc(=O)n12	11%[46 µM]	.	.	.	.
O=C(O)CC1(CC(=O)Nc2ccc(F)c(Cl)c2)CCCCC1	.	.	.	4µM*	.
CC(=O)/C=C1/C(=O)Nc2ccccc21	?	.	.	3.2µM*	.
COc1ccc(B(O)O)cc1	.	-12%	.	4%	4%
COc1cccc(NC(=O)CSc2nnc(Cc3cccs3)n2-c2ccc(C)cc2)c1	?	-15%	-2	3µM*	-22%
O=C1CCC[C@H]2OC12[C@@H](O)CCc1ccccc1 (some centres not stated)	.	.	.	23%[13.5 µM]	.
COC(=O)c1sc(=S)n(Cc2ccccc2)c1C	.	.	.	8.9µM*	.
C/C(=N\Nc1nc(C)c(C)s1)c1ccc([N+](=O)[O-])cc1	?	.	.	13µM*	.
SMILES	Lamin A splicing	HPGD inh	PNC inhibitor	ALDH1A1 block	ALOX12 inhib
CCOC(=O)c1cc(-c2ccccc2)n(CCC(=O)Nc2ccc(C(F)(F)F)cc2)c1C	-4%[46 µM]	.	.	.	.
CN(C)S(=O)(=O)c1cc(NC(=O)CSc2nn(-c3ccc(Cl)cc3)c(=S)s2)ccc1Cl	?	-9%	8	?	-4%
CCOCC(=O)Nc1ccc(F)c(F)c1	-5%	28µM*	-10	-1%	-9%
Cc1ccc(CCNC(=O)C2CC(=O)N(CCc3ccccc3)C2)cc1 (configuration not stated)	-14%[46 µM]	.	.	.	.
COc1ccc(C)cc1NC(=O)CN1CCN(S(=O)(=O)c2ccc(Br)cc2)CC1	-1%	-10%	-28	0.16µM*	-5%
CCOC(=O)N1CCN(c2c(NCCOC)c(=O)c2=O)CC1	6%	-15%	-25	32µM*	-7%
CCCN1C(=O)SC(CC(=O)Nc2ccccc2)C1=O (configuration not stated)	2%	-3%	38	20µM*	-4%
COc1ccc(Br)cc1CN(C)C(C)C(=O)Nc1cccc(C(C)=O)c1 (configuration not stated)	.	.	.	10µM*	.
CCCCP(=O)(CCCC)CCP(=O)(c1ccccc1)c1ccccc1	-18%	.	18	1%	2%
COC(=O)c1sc(S(=O)(=O)NCc2cccs2)c(C(=O)OC)c1C	-3%	-17%	-111*	14µM*	-7%
CCCCNC(=O)c1ccc(CNc2c(N3CCC(C(=O)OCC)CC3)c(=O)c2=O)cc1	-6%	3.5µM*	?	?	-4%
COCCn1c(SCC(=O)N2CCCCC2)nc2ccccc2c1=O	32%	-23%	20	10µM*	-4%
CC1(C)SC(=Nc2ccccc2)N(S(=O)(=O)c2ccccc2)C1=O	4%	-2%	-23	9%	3%
Nn1c(SC/C=C/c2ccccc2)nnc1-c1cccnc1	11%	-11%	43	13µM*	1%
Cc1nc(Cl)c2c(n1)N(CC(N)=O)C(=O)CO2	-3%	-6%	-109*	7%	4%
CCOC(=O)c1sc2nc(CC(=O)OC)nc(N3CCN(c4ccc(OC)cc4)CC3)c2c1C	?	-11%	-100*	0.1µM*	-3%
N#CC1=C(N)SC(N)=C(C#N)C1CCc1ccccc1	-18%	14µM*	31	?	-29%
Cc1ccc(S(=O)(=O)Nc2ccc(-c3ccc(N4CCCCCC4)nn3)cc2)c(C)c1	2%[46 µM]	.	.	.	.
COc1ccc(S(=O)(=O)NCCc2csc3nc(-c4ccc(Cl)cc4)nn23)cc1C	-5%[46 µM]	.	.	.	.
O=C(/C=C/Nc1cccc([N+](=O)[O-])c1)c1cccs1	16%	-5%	24	14µM*	-1%
CCOC(=O)c1ccc(N2C(=O)CC(N3CCCC(C)C3)C2=O)cc1 (configuration not stated)	3%	-16%	44	3.2µM*	7%
CC(=O)c1cccc(NC(=S)NC(=O)c2ccccc2)c1	4%	?	34	?	?
CC(=O)Nc1cccc(/C(C)=N/NC(=O)c2ccc(O)cc2)c1	-16%[46 µM]	.	.	8%	.
